Source: PubChem
Only a selection was taken, and hits are over-represented in it overall.
Pf Dd2 inh: qHTS Primary assay for Inhibitors of Plasmodium falciparum Dd2 growth in vitro | P. falciparum Dd2 growth, SYBR Green, 72 h | Potency, µM (highest dose often 28.9 µM), without a hit: at the highest dose activity, negative = inhibition, most hits filed as inhibitors | hit rate 4.3% among 120,000 | AID 1347417, 2020; active = well fitted inhibition curve with a large enough effect;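 also: plate controls were DMSO vehicle for no effect and reference drug for full effect; nearly all actives have a fitted effect of over 65% in size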
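Infected erythrocytes (Dd2, 0.3% parasitemia, 2.5% hematocrit final) are added to compound in RPMI-1640/Albumax II medium, grown 72 h at 37C in low oxygen, then lysed with saponin/Triton-X containing SYBR Green and read by fluorescence.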
* = called active by the depositor; i = inactive; [ ] = another dose, or the depositor's remark. Potency is read from the fitted curve at half-maximal effect.

SMILES | Pf Dd2 inh
CC(=O)NCC(=O)N1Cc2ccccc2CC2(CCN(Cc3ccccc3)C2)C1 (configuration not stated) | -17.7%
CN(C)c1ccc(CNC(=O)CN2C(=O)CSc3ccc(S(=O)(=O)N4CCCC4)cc32)cc1 | -9.1%
Cc1[nH]c2ccccc2c1CC(=O)NC1CCCN(c2ncccn2)C1 (configuration not stated) | -0.9%
CC(=O)N1CC(=O)Nc2ccc(F)cc2C1c1ccccc1 (configuration not stated) | 20.2%
COc1ccc([C@H]2C[C@@H](O)[C@@H](O)[C@@H]2NC(=O)COc2ccccc2)cc1 | 12.5%[44.1 µM]
Cc1c(C2=CCN(S(=O)(=O)c3ccc(Br)cc3)CC2)c2ccccc2n1CC(=O)N1CCCC1 | -16.7%
Cc1cc(C)cc(NC(=O)Cn2nc3c(cc2=O)CCCCC3)c1 | -6.1%
COc1ccc(-c2nc3cc(C)ccc3cc2CN2CCC[C@@H]2C(N)=O)cc1OC | -43.1%
CCOc1cccc2sc(N3CCN(C(=O)C(C)(C)C)CC3)nc12 | i
Cc1ccc(NC(=O)N2CCC(CCNC(=O)Cc3cccc(F)c3)CC2)cc1 | i
CO[C@H]1C(=O)N(C2CCN(S(=O)(=O)C(C)C)CC2)[C@H]1c1ccncc1 | -2.3%
CCN(C(=O)CSc1nc(-c2ccc(C(C)C)cc2)no1)c1ccccc1 | 1.12µM*
CCc1cccc(NC(=O)C2CCN(C(=O)c3nnn4cc(C)[nH]c(=O)c34)CC2)c1 | i
CCCOc1ccccc1C1C(C(=O)Nc2ccccc2)=C(C)Nc2nnnn21 (configuration not stated) | 82.8%
COc1cccc(Nc2nc(-c3ccccc3)c3cc(C)ccc3n2)c1 | 10µM*
COc1cc(Cl)ccc1C(=O)N1CCN(c2cc(-c3cccs3)[nH]n2)CC1 | i
CN(C)C(=O)c1cc(-c2ccc(S(C)(=O)=O)cc2)nc2c1cnn2C | 18.1%
CCCCCC(=O)Nc1nc2c(s1)C[C@@H]1[C@](C)(CO)[C@H](O)CC[C@@]1(C)[C@@H]2CC(=O)N(C)Cc1ccccc1 | i
CCN(Cc1ccccc1)S(=O)(=O)c1ccc2[nH]c3c(c2c1)CCCCC3 | 12.6µM*
CN(C1CCOc2ccccc21)S(C)(=O)=O (configuration not stated) | -18.4%[44.1 µM]
COc1cccc(CN2CCC3(CC2)C(C(=O)O)CC(=O)N3C)c1OC (configuration not stated) | -14.7%
Cc1ccc(-c2nnc(Nc3ccc(OC(F)(F)Cl)cc3)c3ccccc23)cc1S(=O)(=O)NC(C)(C)CO | 12.6µM*
O=S(=O)(Cc1ccccc1)N1CCCC(Cc2noc(-c3cccnc3)n2)C1 (configuration not stated) | -22.2%
CC(=O)c1ccc(NC(=O)N2C[C@@H]3C[C@H](C2)c2ccc(NC(=O)c4ccncc4)c(=O)n2C3)cc1 | -18.0%
COc1ccccc1OC1(C(=O)O)CCN(Cc2cnc(NC(C)C)nc2)CC1 | -3.0%
SMILES | Pf Dd2 inh
Nc1nc(C2CC(NC(=O)Cc3noc4ccccc34)C2)cc(=O)[nH]1 (configuration not stated) | -7.3%
O=C(NC1CC1)[C@@H]1CN(Cc2ccc(OC(F)(F)F)cc2)C[C@H]1CO | 12.6µM*
O=C(Nc1cccc(C(F)(F)F)c1)O[C@@H]1CO[C@H]2[C@@H]1OC[C@@H]2n1cc(-c2ccccn2)nn1 | 10µM*
CCOc1ccc(CCNC(=O)c2cc3c(=O)n(CC)c4ccccc4c3s2)cc1OCC | 11.4%
CCOC(=O)C1=C(C)N=C2SC=C(CC(=O)N3CCOCC3)N2C1c1cccc(OC)c1OC (configuration not stated) | i
COc1cccc(-c2nc3c(c(SCC(=O)Nc4cc(C)ccc4C)n2)Cc2c(CO)cnc(C)c2O3)c1 | 40.6%
COc1ccc(-c2cc(N3CCCC(NC(=O)COc4ccccc4)C3)n[nH]2)cc1 (configuration not stated) | -13.8%
COc1ccc(C(=O)N2CCCC(c3nn(C)c(=O)n3C3CCCC3)C2)cn1 (configuration not stated) | i
CCC1Oc2ccc(NC(=O)c3ccc([N+](=O)[O-])cc3)cc2CN(Cc2ccc(F)cc2)C1=O (configuration not stated) | -10.0%
O=[S+]1([O-])NC2(CCN(Cc3ccsc3)CC2)COc2ccccc21 | -15.6%
CCCN(CC1CCOC1)C(=O)Nc1ccccc1CC (configuration not stated) | 37.7%[5.79 µM]
Cc1ccc([C@H]2C[C@@H](O)[C@@H](O)[C@@H]2NC(=O)c2ccccn2)cc1 | 1.2%[44.1 µM]
O=C1CCN(Cc2cccnc2)CCCC(C(=O)NCCN2CCOCC2)CCN1 (configuration not stated) | 25.3%
Cn1nnnc1SCCNCc1ccc(OCc2ccccc2)cc1 | i
CCCNC(=O)O[C@@H]1CC[C@]2(C)C(CC[C@@H](O)[C@H]2CC(=O)NCc2ccc(OC)cc2)[C@]1(C)CO (some centres not stated) | i
O=C(CSc1nnc(-c2ccc(Cl)cc2)c(-c2ccc(Cl)cc2)n1)NC1CCCC1 | i
CCOCCn1cc(C2CCN(S(=O)(=O)c3ccc(Cl)cc3Cl)CC2)c2ccccc21 | -9.3%
CCOc1ccccc1NC(=O)CCNS(=O)(=O)c1ccc2c(c1)CCN2C(=O)C1CC1 | -0.5%
Cc1cccc(C)c1NC(=O)CCS(=O)(=O)c1cccc2nonc12 | i
CCN(C(=O)CSc1nc(-c2ccc(C(C)C)cc2)no1)c1cccc(C)c1 | 0.891µM*
CC(=O)Nc1ccc(S(=O)(=O)Nc2nc3n(n2)C(c2ccccc2)C=C(c2ccc(Cl)cc2)N3)cc1 (configuration not stated) | 13.4%
O=C(NCc1cccnc1)C1CCc2nnc(C3CCN(C(=O)c4ccccc4)CC3)n21 (configuration not stated) | 13.8%
COc1ccc(-c2c(C)c3ccc(O)c(CN4CCOCC4)c3oc2=O)cc1 | 8.91µM*
COc1ccc(CNC(=O)C(=O)Nc2ccc(OC)cc2OC)cc1 | 5.62µM*
COCc1cc(C[C@@H]2C[C@H](NCC3CC3)C2(C)C)no1 | i
SMILES | Pf Dd2 inh
O=C(CCC1N=C2c3ccccc3N=C(SCc3cccc(Cl)c3)N2C1=O)NCc1cccs1 (configuration not stated) | 82.2%
Cc1noc(C)c1-c1cc2cc(CN(C)C)oc2c(-c2ccc([S+](C)(=O)[O-])cc2)n1 | 8.91µM*
Cc1ccc(N(C)S(=O)(=O)c2ccc3[nH]c4c(c3c2)CCCC4)cc1 | -17.0%
CCOc1cc(=O)n2c(c1C(=O)Nc1cccc(C)c1)CCCC2 | 21.6%
COCCN1CCN(C[C@@H]2C=C(C)[C@H](Cc3nnc(-c4cccnc4)o3)C[C@H]2C(C)C)CC1 | -16.3%
CC1(C)CC2CC(C)(CN2C(=O)CCC2(Cc3ccco3)CCC(=O)N2)C1 (configuration not stated) | 2.5%
CC(=O)c1ccc(NC(=O)N[C@H]2CO[C@H]3[C@@H]2OC[C@@H]3Nc2nccc(-c3ccco3)n2)cc1 | i
Cc1ccc(Nc2c3c(nc4nncn24)CCC3)cc1 | i
Cc1cccc(NC(=O)CSc2nc3c(oc4ccccc43)c(=O)n2-c2ccccc2)c1C | i
COc1ccc(-c2nc(C3CC3)nc3c2CCN(Cc2cncs2)CC3)cc1 | 10µM*
Cc1ccc(CN2CCc3nc(Nc4ccc5c(c4)OCCO5)ncc3C2)cc1 | 9.4%
CC1=C[C@@H](CNS(=O)(=O)c2cccs2)[C@H](C(C)C)C[C@H]1CC(=O)NCc1ccc(C#N)cc1 | i
Cc1ccc(C2=NC3(CCN(C(=O)Cc4ccccc4Cl)CC3)ON2)cc1 | 11.2µM*
COc1ccc(S(=O)(=O)NC[C@H]2C[C@@H]3CCN2C[C@@H]3CN2CCN(c3ncccn3)CC2)cc1 | i
CCc1ccccc1NC(=O)Cn1cccc1-c1nc(-c2ccccc2)no1 | 2.82µM*
O=C(c1ccc2cc[nH]c2c1)N1CCCN(c2cc(-c3ccc(F)cc3)[nH]n2)CC1 | -5.0%
CCc1cccc2c(C(CC(=O)NCc3ccc4c(c3)OCO4)c3ccc(OC)c(OC)c3)c[nH]c12 (configuration not stated) | 3.98µM*
COc1ccc2cc1Nc1ccc(cc1)C[C@H](NCc1ccncc1)C(=O)N(C)[C@H](C(=O)NCc1ccc(OC(F)(F)F)cc1)C2 | -20.3%
Cc1ccc(C2NC(=O)c3n[nH]c(-c4cccs4)c32)cc1 (configuration not stated) | -2.2%
O=C1NC2(CCN(Cc3ccc(F)cc3)C2)Oc2ccccc21 (configuration not stated) | 11.2µM*
COc1ccc(Nc2nc3c(S(=O)(=O)c4ccc(C)cc4)nnn3c3ccsc23)cc1Cl | i
CCOC(=O)c1c(C)oc2ncnc(Nc3ccc(OCC)cc3)c12 | -1.3%
